CYP2C9 act – increases human cytochrome P450 2C9 activity. recombinant CYP2C9, luciferin-H conversion, luminescence; hits give high values; factor 1 = untreated enzyme, 0 = blocked. activation factor at 5 µM. AID 1024. P11712. 96,000 tested, 1.4% active;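 active = activation factor of 2 or more for CYP2C9 at a 5 µM dose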;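 note: 0 = sulfaphenazole-blocked wells and 1 = vehicle-only wells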
Target sequence (P11712 whole entry, looked up): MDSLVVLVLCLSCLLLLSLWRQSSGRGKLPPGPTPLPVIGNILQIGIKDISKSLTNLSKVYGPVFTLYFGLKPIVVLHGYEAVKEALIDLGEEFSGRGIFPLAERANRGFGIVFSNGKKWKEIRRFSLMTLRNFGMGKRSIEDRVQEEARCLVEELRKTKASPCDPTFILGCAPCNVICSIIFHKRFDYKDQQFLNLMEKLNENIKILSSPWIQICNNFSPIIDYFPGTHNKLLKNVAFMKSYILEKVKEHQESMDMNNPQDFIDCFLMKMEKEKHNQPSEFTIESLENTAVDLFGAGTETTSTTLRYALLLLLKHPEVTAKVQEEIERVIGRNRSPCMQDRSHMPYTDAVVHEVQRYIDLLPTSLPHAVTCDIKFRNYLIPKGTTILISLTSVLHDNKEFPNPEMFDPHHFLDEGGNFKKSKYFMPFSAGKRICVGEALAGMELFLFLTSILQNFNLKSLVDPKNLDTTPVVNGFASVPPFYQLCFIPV
PLK1 PBD inh – inhibitors of human Plk1 polo box domain binding | 97,000 tested, 0.13% active | Plk1 PBD phosphopeptide binding, fluorescence polarization | P53350 | inhibition, %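 (tested at about 20 µM)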; in the data active = inhibition above about 34%, passing the limit was not always enough
PLK1 inh – inhibitors of human PLK1 kinase; P53350; recombinant PLK1 kinase, TR-FRET peptide phosphorylation; inhibition, % at 10 µM; 97,000 tested, 0.53% active; AID 619;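 active = inhibition of 50% or more in the single-concentration screen; inactive = inhibition below 50%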;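 note: 0% = DMSO max control and 100% = H-89 dihydrochloride min control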
CYP2C19 inh – inhibitors of human CYP2C19 | P33261 | CYP2C19 Supersomes, luciferin-H EGE luminescence, 30 min | inhibition, % at 5 µM | 96,000 tested, 21% active | AID 778;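 active = CYP2C19 inhibition above a set limit at 5 µM in the primary screen, cut at about 50% in these data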;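 note: plate controls were negative control wells for no effect and 2.5 mM tranylcypromine positive control for full effect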
CYP2C9 inh – inhibitors of human CYP2C9; P11712; CYP2C9 Supersomes, luciferin-H conversion, luminescence; inhibition, % at 5 µM; 96,000 tested, 20% active; AID 777;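 active = blocking of liver enzyme CYP2C9 beyond about 50% at 5 µM, limit read from the data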
CYP2C19 act – cytochrome P450 2C19 (human) activation | recombinant CYP2C19, luciferin-H EGE luminescence; hits give high values; 0 = fully inhibited enzyme, 1 = untreated enzyme | activation factor at 5 µM | 96,000 tested, under 10 active | AID 1025;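 active = activation factor of at least 2 at 5 µM in the primary screen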;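 note: 0 = wells with 2.5 mM tranylcypromine and 1 = vehicle-only wells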
The depositor's hits bear a star; nt = no result given. Sampled rows, rich in hits. Any-hit rate of the full collection: about 28%.

SMILES	CYP2C9 act	PLK1 PBD inh	PLK1 inh	CYP2C19 inh	CYP2C9 inh	CYP2C19 act
O=C(NC1CCCc2ccccc21)C1CCN(S(=O)(=O)c2cnc[nH]2)CC1 (stereo not given)	0.3	-14.6	-17.0	44.3	69.7*	0.6
O=C(Nc1c(F)cc(F)cc1Br)c1cc(-c2ccc(O)cc2)on1	1.6	9.1	2.0	87.3*	-57.7	0.1
Cc1ccc(NC2=NCC(=O)N2CCc2ccccc2)cc1C	0.5	7.2	-4.5	98.0*	49.9	0
CCc1c(C(=O)NNC(=S)NCC(C)C)csc1C	1.1	-21.3	-6.0	12.8	-5.8	0.9
O=C(COc1ccccc1)Nc1cccc(-c2nnc(-c3ccccc3)o2)c1	0.5	nt	nt	35.2	52.8*	0.6
CS(=O)(=O)N(CC(=O)NCC1CCCO1)c1ccc(Cl)c(Cl)c1 (stereo not given)	1.1	-33.2	-3.8	41.7	-8.4	0.6
COc1cccc(-c2cc(C(=O)Nc3cc(OC)c(OC)c(OC)c3)no2)c1	0.7	6.1	-8.4	81.1*	30.8	0.2
CCCN1CCN(CCCNC(=O)c2cc3c(=O)n(C)c4ccccc4c3n2C)CC1	0.3	-3.9	-3.6	-14.5	67.2*	1.1
COc1cc(NC(=O)CN(c2ccc(C)cc2)S(=O)(=O)c2c(C)nn(C)c2C)cc(OC)c1	0.5	-13.9	15.5	66.3*	53.7*	0.3
CCNC(=O)CC1C(=O)N(c2ccc(F)cc2)C(=O)N1Cc1ccccn1 (stereo not given)	0.8	14.6	-14.9	5.7	17.4	0.9
Cc1ccc(S(=O)(=O)N2CCN(S(=O)(=O)N(C)C)CC2)cc1	0.8	2.6	-16.9	42.2	19.4	0.6
Cc1ccc(CC(=O)NCCS(=O)c2ccc(Cl)cc2)cc1 (stereo not given)	0.8	-11.6	-9.4	29.1	18.9	0.7
CCC(=O)NC(=S)N1CCN(c2ccc([N+](=O)[O-])cc2Cl)CC1	1	-31.7	-6.6	67.5*	-4.5	0.3
O=C(OCCCN1CCCC1)C1(c2ccccc2)CCCC1	1.1	-15.3	-9.5	0.0	-13.9	1
CCC(C(=O)NC(C)CCc1ccccc1)n1nc(C)n2c(cc3occc32)c1=O (stereo not given)	0.1	nt	nt	70.7*	87.2*	0.3
Cc1ccc(C)c(OCCn2cc(/C=C(\C#N)C(=O)NCc3cccs3)c3ccccc32)c1	0.2	-4.5	-10.0	12.9	77.8*	0.9
CCOC(=O)c1ccc(NC(=O)CSc2nnc(CNc3ccc(OC)cc3)n2C)cc1	0.7	-3.2	-4.6	27.1	27.3	0.7
Cn1c(SCC(=O)NC(=O)NCc2ccco2)nnc1C(F)(F)F	0.9	7.8	-6.0	14.7	11.8	0.9
COc1cccc(C(CC(=O)NCC2CCCO2)NS(=O)(=O)c2ccc(C)cc2)c1OC (stereo not given)	0.8	3.0	-4.3	24.3	23.3	0.8
Nc1nnnn1/N=C/C=C/c1ccccc1	0.8	nt	nt	13.3	21.4	0.9
CC1(C(=O)N2CC3(CC(c4cccc([N+](=O)[O-])c4)=NO3)C[C@H]2C(=O)NCC(N)=O)CC1 (stereo not given in full)	1.1	-23.5	-6.5	4.8	-15.0	1
COc1ccc(OC)c(CNc2nc3ccccc3n2CCN2CCCCC2)c1	0.8	13.2	-3.1	54.7*	16.7	0.5
Cc1cc(CN2CCN(CCC#N)CC2)c(O)c(C2(C)CCCCC2)c1	0.8	-10.9	-17.1	14.4	19.7	0.9
Cc1cccc(NC(=O)Cn2c(=O)n(Cc3ccco3)c(=N)c3c4c(sc32)COC(C)(C)C4)c1	0.4	-40.0	-0.6	58.7*	60.6*	0.4
CCCSC1=C(C#N)C(c2ccccc2C)CC(=O)N1 (stereo not given)	0.6	-6.8	-5.0	57.2*	38.7	0.4
SMILES	CYP2C9 act	PLK1 PBD inh	PLK1 inh	CYP2C19 inh	CYP2C9 inh	CYP2C19 act
COc1ccccc1/C=C/C(=O)c1ccc(Cl)cc1	1	-20.9	-11.7	23.6	0.8	0.8
CCOC(=O)N1CCN(C(=O)CCNS(=O)(=O)c2cc(Br)cnc2N)CC1	1.1	17.5	-18.5	6.8	-10.9	0.9
O=C(Nc1ccccc1N1CCCC1)c1ccc2c(c1)OCO2	0.5	12.8	-10.1	71.1*	52.7*	0.3
Cc1c(NC(=O)C(C)Sc2n[nH]c(N)n2)c(=O)n(-c2ccccc2)n1C (stereo not given)	1.1	-29.5	0.6	-5.7	-11.7	1.1
CCC(=O)c1ccc(N2CCCCCC2)c(F)c1	0.5	7.4	-8.0	68.3*	52.3*	0.3
CC(=O)c1cc(-c2ccccc2)n(CC(=O)N2CCCCC2)c1C	0.8	-1.6	-2.6	28.5	22.8	0.7
Cc1ccc(C2C3=C(CC(C)(C)CC3=O)Nc3n[nH]c(C)c32)cc1 (stereo not given)	0.9	-18.2	-13.6	26.5	13.0	0.7
CCCN1C(=O)SC(CC(=O)Nc2ccc(Br)cc2)C1=O (stereo not given)	0.5	7.3	0.3	69.9*	52.3*	0.3
